This is part of a sample that, as a whole, favours compounds with a hit. Of some 83,000 tested, about 20% had one in any assay.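 Results are percent growth after 48 hours of single-concentration exposure. 100 means growth as in untreated cells, lower positive values show inhibition; negative values down to -100 show cell death.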 Unmarked numbers belong to inactive results. The source made the active and inactive calls. The calls were made as follows: active = growth percent below 10; inactive = the rest.
What was measured:
Assay in all cases: NCI-60 one-dose screen, 48 h (100 = growth as untreated, 0 = no growth, -100 = all killed)
Settings in all cases: 10 µM unless noted
NCI-H23 lung = tested on: NCI-H23 lung
NCI-H226 lung = tested on: NCI-H226 lung
NCI-H322M lung = tested on: NCI-H322M lung
HOP-62 NSCLC = tested on: HOP-62 NSCLC
NCI-H460 lung = tested on: NCI-H460 lung
HOP-92 NSCLC = tested on: HOP-92 NSCLC
NCI-H522 lung = tested on: NCI-H522 lung
A549/ATCC NSCLC = tested on: A549/ATCC NSCLC
786-0 renal = tested on: 786-0 renal
COLO 205 colon = tested on: COLO 205 colon

SMILES | growth (NCI-H23 lung) [%] | growth (NCI-H226 lung) [%] | growth (NCI-H322M lung) [%] | growth (HOP-62 NSCLC) [%] | growth (NCI-H460 lung) | growth (HOP-92 NSCLC) | growth (NCI-H522 lung) | growth (A549/ATCC NSCLC) [%] | growth (786-0 renal) [%] | growth (COLO 205 colon)
CC(C)OC(=O)Nc1cc(F)c(F)cc1F | 99 | 98 | 96.3 | 99.8 | 104% | 102% | 97.8% | 97.8 | 107 | 113%
COc1ccc(NC(=O)Nc2ccc(-c3cccnc3)cc2N2CCC(CO)CC2)cc1 | 27.1 | 86.8 | 59.1 | 54 | 60.1% | 78.1% | 25.2% | 41 | 30.8 | 70%
O=C1Cc2c(sc3c(F)cccc23)C(c2ccccc2[N+](=O)[O-])N1 (stereo not given) | 98.6 | 79.3 | 99 | 91.5 | 76.9% | 92.2% | 102% | 106 | 110 | 113%
Fc1ccc(NC(=S)c2ccccc2)cc1 | 104 | 99.1 | 106 | 113 | 107% | 86.5% | 96.3% | 98.8 | 99.5 | 113%
CCCCC(CC)COC(=O)C[N+](C)(C)CCOC(c1ccccc1)c1ccccc1 (stereo not given) | 42 | 54.1 | 88.7 | 60.6 | 65.2% | -12.2% (active) | -24.5% (active) | 88.3 | 77.7 | -28% (active)
O=C(O)CC1CCCCC1c1ccccc1 (stereo not given) | 111 | 98.7 | 103 | 112 | 119% | 99.8% | 90.1% | 106 | 103 | 113%
COc1ccc(/C=C(/C(=O)c2ccc(Cl)cc2)C(=O)C(F)(F)F)cc1 | 91.4 | 99.9 | 77.7 | 91.9 | 109% | 101% | 74.8% | 92 | 99.1 | 110%
Cc1cc(-c2ccc(N=Nc3c(S(=O)(=O)O)cc4cc(S(=O)(=O)O)cc(N)c4c3O)c(C)c2)ccc1N=Nc1cc(S(=O)(=O)O)c2ccccc2c1O | 92.2 | 90 | 86.5 | 93.8 | 107% | 89.6% | 101% | 97.2 | 104 | 110%
COc1cc(NCc2ccccc2O)c2ncccc2c1 | 97.7 | 104 | 90.7 | 83.5 | 97.3% | 81.1% | 88.3% | 110 | 69.5 | 96.9%
Cc1ccc(NCCN2CCCCC2)c2c(=O)c3ccccc3sc12 | 43.1 | 57.2 | 45.7 | 55.6 | 2.26% (active) | 29.5% | 2.96% (active) | 20.2 | 30.7 | -41.8% (active)
CCn1cc(-c2[nH]c(=S)ncc2-c2ccc(Cl)cc2)c(-c2ccc(Br)cc2)n1 | 85.8 | 94 | 96.5 | 61.6 | 58.5% | 104% | 58.5% | 72.2 | 101 | 94%
COc1cc(-c2nc(SCCC(C)C)nc(Nc3ccccc3)c2C#N)cc(OC)c1OC | 97.1 | 101 | 103 | 114 | 101% | 86.8% | 80.6% | 91.5 | 91.7 | 99.1%
